Results published in PubChem BioAssay AID624352 (Sanford-Burnham Center for Chemical Genomics, 2012).
About 2,600 (0.72%) of roughly 360,000 compounds were called active. What follows is part of a selection rich in actives, with near analogues and random picks from the rest. Values without a mark were called inactive.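 The calls were made as follows: active = inhibition of the luminescence signal of 40% or more relative to plate controls, in a single-dose primary screen at 18.75 µM; inactive = the rest.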

Assay: HIF-2a reporter inhibitors, primary screen, luminescence, 786-0 RCC cells (AID 624352)
Details: 786-0 RCC cells HIF-2a reporter, luciferase luminescence, overnight; at 18.8 µM; active compounds read high

SMILES	inhibition
O=C1C=CC(=O)N1c1ccc(N2CCCCC2)cc1	69.5% (active)
COc1ccc2c(C)c(CCC(=O)NC3CC3)c(=O)oc2c1C	-156%
Cc1ccc(CCCOC(=O)C[N+]2(C)CCCCC2)cc1	1.23%
C=CCSc1nnc(N2C(=O)C(O)=C(C(=O)c3ccco3)C2c2ccc(F)cc2)s1 (configuration not stated)	-55.2%
Cc1[nH]c2ccccc2c1C(=O)c1cc([C@H](NC(=O)OC(C)(C)C)C(C)C)sc1N	2.29%
CCN(Cc1ccccc1)C(=O)CN1C(=S)NC(C)(C)CC1C (configuration not stated)	4.59%
Cc1nnc(NC(=O)CSc2nccn2-c2cccc(C)c2C)s1	7.22%
CCC(=O)Nc1ccc(C(=O)CSc2nnc(CNc3ccc(Cl)cc3)o2)cc1OC	14.6%
O=S1(=O)CC(N2CCN(Cc3ccccc3F)CC2)CN1Cc1cn(Cc2cccc(C(F)(F)F)c2)nn1 (configuration not stated)	1.15%
COc1ccccc1CCNC(=O)C1CCN(C(=O)/C=C/c2ccccc2)CC1	-5.61%
S=C(NC1CCCCC1)NN1CCOCC1	12.3%
COc1ccc(C(=O)Nc2ccccc2C(=O)N/N=C/c2ccc(O)c(OC)c2)cc1	69.5% (active)
O=C(O)c1ccc(N/N=C/c2ccc3ncccc3c2)cc1	54.5% (active)
Cc1csc(NC(=O)CSc2ccc(-c3ccc(F)cc3)nn2)n1	-4.55%
C=CCNC(=O)C1CC2c3ccccc3C1c1ccccc12 (configuration not stated)	15.4%
CCCOc1ccc(C(=O)C(CCC(CNCC)C(=O)c2ccc(OCCC)cc2)CNCC)cc1 (configuration not stated)	98.1% (active)
Cc1[nH]c(=O)c(C(=O)/C=C/c2ccccc2)c2c1CCCC2	72.5% (active)
Cc1ccc(NC(=O)N2CCC(C(=O)NCc3ccc(F)cc3)CC2)cc1	11.1%
COC(=O)CCNc1ccc2c(c1)OCCO2	42% (active)
O=C(Cc1cccc2ccccc12)NNC(=O)Nc1ccc(Cl)cc1	-196%
CCc1cccc(NC(=O)CCCN2C(=O)C(c3ccccc3)Oc3cccnc32)c1 (configuration not stated)	9.51%
O=C(CN1C(=O)NC2(CCOc3ccccc32)C1=O)NCc1ccc(F)cc1 (configuration not stated)	7.05%
Cn1c(=O)cc(SCC(=O)N2CCN(C(=O)c3ccco3)CC2)c2ccccc21	-11.7%
Cc1cc(C(=O)N2CCCC2(C)C(=O)O)c(C)o1 (configuration not stated)	-4.82%
CCc1ccccc1N(CC(=O)NCCSCc1ccco1)S(C)(=O)=O	11.4%
C=CCn1c(SCC(=O)NC(=O)Cc2ccccc2)nc2ccccc2c1=O	15.8%
CC(=O)OCc1cc(=O)n(C)c(=O)n1C	-10.8%
